M1 ag: activates human CHRM1 receptor | P11229 | CHO-K1 hM1, Fluo-8 calcium fluorescence, agonist mode; 0% DMSO, 100% acetylcholine EC100 | activation, % at 3 µM | hit rate 0.33% among 360,000 | AID 588814;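 active = activation above the run's mean compound activation plus 3 SD, cut at about 16% in these data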;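 note: peak over basal fluorescence ratio within a 140 s kinetic read after compound addition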
Target sequence (P11229 whole entry, looked up): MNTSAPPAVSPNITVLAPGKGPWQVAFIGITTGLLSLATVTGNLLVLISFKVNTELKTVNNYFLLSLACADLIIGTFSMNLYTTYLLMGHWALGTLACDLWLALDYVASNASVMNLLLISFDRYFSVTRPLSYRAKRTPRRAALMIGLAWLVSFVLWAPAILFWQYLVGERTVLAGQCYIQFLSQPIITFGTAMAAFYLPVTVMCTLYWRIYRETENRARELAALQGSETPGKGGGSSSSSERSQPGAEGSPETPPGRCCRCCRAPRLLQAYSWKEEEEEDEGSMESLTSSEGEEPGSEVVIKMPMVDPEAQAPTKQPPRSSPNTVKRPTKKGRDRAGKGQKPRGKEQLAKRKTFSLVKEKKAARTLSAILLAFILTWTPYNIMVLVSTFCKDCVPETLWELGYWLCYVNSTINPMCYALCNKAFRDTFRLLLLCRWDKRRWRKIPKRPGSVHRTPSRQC
CHO-K1 Ca antag: nonselective inhibitor or artifact in parental CHO-K1 cells | inhibition, % at 3 µM | ATP-induced calcium, Fluo-8 fluorescence | AID 602250 | hit rate 0.6% among 360,000;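 active = inhibition above a per-plate cutoff, the plate's mean sample inhibition plus 3 SD, cut at about 24% in these data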;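 note: 0% = DMSO plus EC80 ATP and 100% = DMSO alone without ATP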
M1 PAM: positive allosteric modulators of human M1 muscarinic receptor; activation, % at 3 µM; CHO-K1 hM1, Fluo-8 calcium fluorescence, ACh EC20; 0% = ACh EC20, 100% = maximal ACh; AID 588819; hit rate 0.088% among 360,000; in the data active = activation above about 19%, passing the limit was not always enough
M1 PAM parental: M1 PAM counterscreen hit in parental CHO-K1 cells | ATP EC20, Fluo-8 calcium fluorescence; 0% at ATP EC20, 100% at ATP max | activation, % at 3 µM | hit rate 0.02% among 360,000;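 active = activation above the run cutoff, the mean activation of all test compounds plus 3 SD, cut at about 40% in these data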;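 note: peak over basal fluorescence ratio in a 140 s read after ATP addition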
CHRM1 antagonist: human CHRM1 antagonism; P11229; CHO-K1 hM1, Fluo-8 calcium fluorescence, ACh EC80 antagonist; inhibition, % at 3 µM; hit rate 1.3% among 360,000;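 active = percent inhibition above its own plate's cutoff, namely the mean of that plate's compound wells plus 3 SD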;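 note: peak over basal fluorescence ratio during 140 s after agonist addition; 0% = ACh EC80 plus DMSO and 100% = DMSO alone without agonist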
CHO-K1 Ca ag: nonselective activator or artifact in parental CHO-K1 cells; Fluo-8 calcium fluorescence; scaled to maximal ATP response, vehicle zero; activation, % at 3 µM; hit rate 0.48% among 360,000; in the data active = activation above about 15%;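 note: untransfected CHO-K1 host cells lacking M1 receptor as counterscreen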
Starred values were filed as active, the others as inactive; · = not tested or not shown. Hits are enriched below; roughly 2.4% of the tested compounds scored in any of these assays.

SMILES	M1 ag	CHO-K1 Ca antag	M1 PAM	M1 PAM parental	CHRM1 antagonist	CHO-K1 Ca ag
Cc1nnc(SCC(=O)Nc2sc3c(c2C(=O)c2ccccc2)CCCC3)s1	-5.6	-14.0	4.1	25.4	0.0	1.6
COc1ccc(-c2csc(NC(=O)c3ccc(OCC(=O)N4CCOCC4)c(OC)c3)n2)cc1OC	-5.0	-4.0	-17.0	17.1	6.3	5.8
O=C(Cc1c(F)cccc1Cl)NNC(=S)Nc1ccc(S(=O)(=O)Nc2ncccn2)cc1	-2.9	-6.9	4.1	8.9	-4.2	0.8
COC(=O)c1ccc(CN2CCCC(C(=O)c3ccccc3OC)C2)cc1 (stereo not drawn)	27.2*	-12.8	-6.3	9.7	7.3	0.6
Cc1c(OCC(=O)NCc2cccnc2)ccc2c3c(c(=O)oc12)CCCC3	-1.9	-12.9	-3.8	5.2	3.0	0.5
CCN(CC)CC(=O)N1c2ccccc2Sc2ccc(Cl)cc21	-3.7	-8.2	-19.7	-8.0	99.2*	0.5
Cc1noc(/C=C/c2ccco2)c1S(=O)(=O)N1CCC(C(=O)N2c3ccccc3CC2C)CC1 (stereo not drawn)	-2.3	25.9*	-2.0	-9.5	14.7	-0.4
COc1cccc(NC(=O)Nc2cc(C)ccc2OC)c1	-8.2	-9.3	5.0	13.8	-4.2	0.4
COc1cccc(CC(NC(C)=O)C(=O)NC2CCN(C(=O)c3ccc(Cl)cc3)CC2)c1OC (stereo not drawn)	1.0	2.6	29.5*	26.5	-22.3	0.6
COc1ccc(Br)cc1CN(C)C(=O)c1ccccc1OCc1c(C)noc1C	-0.2	0.5	-3.8	-22.3	4.6	4.0
Cc1cccc(NC(=O)[C@H](NC(=O)[C@@H]2Cc3ccccc3CN2)c2ccccc2)c1	-2.1	0.2	-5.2	-4.2	8.7	1.6
Cc1ccsc1C(=O)NNC(=O)Nc1ccc(Cl)c(Cl)c1	-0.4	29.1*	4.1	-5.2	-18.4	-0.3
COc1cc(/C=C/C(=O)c2ccc3c(c2)OCO3)cc(Cl)c1O	47.5*	16.9	-18.7	-4.5	34.7*	22.8*
Cc1ccc(NC(=O)C2CCN(S(=O)(=O)c3ccc4c(c3)C(C)(C)C(=O)N4C)CC2)c(C)c1	-3.6	19.2	5.9	-14.0	-14.3	-0.1
COc1cccc(-c2c(NC(=O)c3ccco3)n(-c3ccc(C)cc3)nc(C)c2=O)c1	-1.2	32.4*	8.6	-5.7	-0.9	-0.5
Cc1c(N=C(N)/N=C(\N)Nc2ccccc2)c(=O)n(-c2ccccc2)n1C	-11.8	-2.1	-27.2	-6.5	66.8*	0.1
COc1cc(/C=C2/SC(=S)NC2=O)ccc1OS(=O)(=O)c1ccc(C)cc1	-0.1	24.8*	-9.8	-4.0	11.5	10.8
CS(=O)(=O)N1CCN(c2ccccc2NC(=O)c2ccc3c(c2)OCCO3)CC1	-4.9	-5.9	2.9	6.1	-4.0	18.9*
COc1ccc(/C=C2\CCCC3C2=NN(C(=O)c2scnc2C)C3c2ccc(OC)c(OC)c2)cc1OC (stereo not drawn)	-3.5	-1.5	9.7	16.9	-18.7	18.7*
CC(C)OC(=O)Nc1ccc2c(c1)N(C(=O)N1CCN(C)CC1)c1ccccc1CC2	2.0	-5.8	-22.5	8.4	78.2*	2.4
CN(C)CCC(c1ccccc1)c1ccccn1 (stereo not drawn)	-6.9	3.6	-21.1	-9.2	16.0	0.4
CCCOc1cc(N(CC)CC)ccc1/C=C(/C#N)c1nc2ccc(C)cc2[nH]1	10.6	35.4*	-12.0	-4.1	39.1*	17.2*
COc1ccc(-n2c(C)cc(C(=O)COC(=O)c3ccc(O)cc3O)c2C)cc1	-1.4	-3.5	-9.6	-6.4	30.3	6.3
Cc1ccc(OCC(=O)Nc2cccc(S(=O)(=O)N3CCCC3)c2)cc1C	-3.8	-6.0	-2.4	-1.1	3.0	4.1
Cc1ccn2c(=O)c(NC(=O)c3cccs3)c(C)nc2c1	3.4	-6.0	28.9*	5.4	-26.6	3.2
SMILES	M1 ag	CHO-K1 Ca antag	M1 PAM	M1 PAM parental	CHRM1 antagonist	CHO-K1 Ca ag
CCOc1ccc(C(C)=O)cc1CSC(=N)N	-13.7	5.8	8.4	3.9	-2.6	-0.1
COc1ccc(S(=O)(=O)N2CCOCC2)cc1NC(=O)C1COc2ccccc2O1 (stereo not drawn)	-0.4	7.4	2.6	11.3	0.3	7.7
CCOC(=O)c1sc(=S)n(-c2ccccc2Cl)c1C	-7.1	-13.4	-26.6	19.8	52.0*	0.1
Cc1nn(C)cc1CN1CCCC(C(=O)c2ccc(-c3ccccc3)cc2)C1 (stereo not drawn)	-13.7	7.8	-33.3	-2.7	12.3	1.2
O=[N+]([O-])c1ccccc1NCCOc1ccccc1	-6.3	-0.8	2.0	-4.4	-4.2	-0.1
OC(CNCCNc1ncccc1C(F)(F)F)COc1ccc(F)cc1 (stereo not drawn)	40.4*	-11.6	-14.2	8.3	19.4	3.6
O=C(CNS(=O)(=O)c1cccs1)NCc1ccccc1	-10.1	3.2	4.4	-7.3	-3.2	0.2
Cc1cc(C)cc(NC(=S)NCC2CCCO2)c1 (stereo not drawn)	-2.5	6.1	-11.4	-3.4	11.7*	0.2
CN(C(=O)COC(=O)CNC(=O)c1cccs1)c1c(N)n(Cc2ccccc2)c(=O)[nH]c1=O	-4.0	-19.4	4.0	8.4	-0.9	0.8
CC(C)C[C@H]1CNC(=S)N1CC1CCN(CCCC2CCCC2)CC1	-11.2	-15.1	-31.1	8.8	75.4*	0.8
Cc1ccc(Oc2ccc(OCC(=O)Nc3ccncc3)cc2)cc1	1.5	20.5	-20.9	-0.2	40.3*	11.2
CNC(=O)C1(C)CCN1C(=O)Cc1ccc(C(C)C)cc1 (stereo not drawn)	0.3	-5.4	8.1	15.4	-22.8	3.1
Cc1ccc(NC(=O)N(CCCN2CCOCC2)Cc2cccs2)cc1C	-3.1	-14.4	32.4*	19.6	-31.4	0.2
CCOc1ccc(S(=O)(=O)Nc2nc3ccccc3nc2-n2ccc(=NC(=O)c3ccccc3C)cc2)cc1	21.4*	25.4*	-9.4	-4.2	25.8	23.9*
CCOC(=O)N1CCN(S(=O)(=O)c2ccc(Cl)cc2)CC1	1.3	-4.1	11.4	7.5	-14.0	1.3
Cc1ccc(OS(=O)(=O)c2c(C)nn(C)c2Cl)c(C)c1	-6.4	9.3	-22.7	-22.9	61.7*	-0.7
CN1C(=O)C(C)(C)c2cc(S(=O)(=O)N3CCN(c4ccc(F)cc4)CC3)ccc21	-2.1	-3.5	-0.3	-4.2	4.2	1.2
O=C(O)C[C@H]1c2cc(C(F)(F)F)ccc2S(=O)(=O)N1Cc1ccccc1	-3.0	-16.4	11.8	9.1	-7.5	0.6
O=C(C1CCN(c2nnc(-n3cccc3)s2)CC1)N1CCN(c2cccc(C(F)(F)F)c2)CC1	-2.6	3.6	-21.5	1.4	40.1*	0.8
Cc1ccc(C)c2sc(N3CCN(C(=O)c4ccc([N+](=O)[O-])o4)CC3)nc12	-3.0	21.4	-0.4	-35.0	0.2	0.0

Screens: PubChem BioAssay, The Scripps Research Institute Molecular Screening Center
